# Data: PubChem BioAssay (NCI)
# This is part of a sample that, as a whole, favours compounds with a hit. Of some 83,000 tested, about 20% had one in any assay.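 Treatment: one concentration, 48 hours, 96-well format. Scoring: percent growth, with anything below 10 considered active.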 Values without a mark were called inactive. Activity calls are given as the source filed them.
# Assays:
# Assay in all cases: NCI-60 one-dose screen, 48 h (100 = growth as untreated, 0 = no growth, -100 = all killed)
# HCT-15 colon = settings: 10 µM unless noted
# HT29 colon = settings: 10 µM unless noted
# SNB-75 CNS = settings: 10 µM unless noted
# SNB-19 CNS = settings: 10 µM unless noted
# U251 CNS = settings: 10 µM unless noted
# PC-3 prostate = settings: 10 µM unless noted
# SK-MEL-5 melanoma = settings: 10 µM unless noted
# UACC-62 melanoma = settings: 10 µM unless noted
# LOX IMVI melanoma = settings: 10 µM
# SK-MEL-28 melanoma = settings: 10 µM unless noted
# SK-MEL-2 melanoma = settings: 10 µM unless noted
# EKVX NSCLC = settings: 10 µM unless noted
# SN12C renal = settings: 10 µM unless noted
# UO-31 renal = settings: 10 µM unless noted
# TK-10 renal = settings: 10 µM unless noted
# ACHN renal = settings: 10 µM unless noted
# CAKI-1 renal = settings: 10 µM unless noted
# A498 renal = settings: 10 µM unless noted
# CCRF-CEM leukemia = settings: 10 µM unless noted
# MOLT-4 leukemia = settings: 10 µM unless noted
SMILES,growth (HCT-15 colon),growth (HT29 colon),growth (SNB-75 CNS),growth (SNB-19 CNS),growth (U251 CNS),growth (PC-3 prostate) [%],growth (SK-MEL-5 melanoma),growth (UACC-62 melanoma),growth (LOX IMVI melanoma),growth (SK-MEL-28 melanoma) [%],growth (SK-MEL-2 melanoma),growth (EKVX NSCLC) [%],growth (SN12C renal),growth (UO-31 renal),growth (TK-10 renal),growth (ACHN renal),growth (CAKI-1 renal),growth (A498 renal),growth (CCRF-CEM leukemia) [%],growth (MOLT-4 leukemia) [%]
COc1ccc(Cc2nn(CC(=O)N/N=C/c3ccc(F)cc3)c(=O)c3c(C)noc23)cc1,67.2%,74%,-17.4% (active),20.1%,17.8%,35.9,82.2%,44.4%,29.5%,35.9,70.5%,29.8,-0.271% (active),-48% (active),-3.12% (active),-39.4% (active),10.2%,-57.5% (active),70.4,92.6
CCOC(=O)/C=C/c1cccc2c1C(=O)NC(C)(c1cc3cc(Br)ccc3oc1=O)N2 (stereo not given),26.4%,43.5%,38.3%,48.7%,47.1%,25.4,48.2%,31.4%,44.3%,58.1,5.72% (active),43.8,53.3%,19.8%,58.4%,28.1%,20.2%,59.8%,36.8,30.4
N/C(=N\c1nc2ccccc2s1)NC(=O)Nc1c(Cl)cccc1Cl,26.1%,8.87% (active),27.7%,54.7%,27.9%,63.2,22.4%,23.6%,24.7%,50.6,6% (active),37.6,30.4%,47.6%,93.8%,48.1%,32%,94.3%,30,30
Cc1cccc(NC(=O)CN2CCN(c3ncnc4c3cnn4-c3ccccc3)CC2)c1,55.4%,76.1%,100%,83.1%,89%,63.1,78.5%,67.9%,88.1%,90.1,80.2%,85.9,83.4%,54.9%,130%,79.9%,82.9%,98%,76.7,75
O=C1CC(Sc2n[nH]c(-c3ccncc3)n2)C(=O)N1c1ccc(Br)cc1 (stereo not given),102%,112%,106%,96.1%,107%,118,115%,96.9%,100%,108,116%,106,93.6%,88.7%,101%,109%,99.9%,111%,88.9,115
Cc1ccc(-c2nc(C#N)c(S(=O)(=O)N3CCN(S(=O)(=O)c4ccc(Cl)cc4)CC3)o2)cc1,103%,117%,86.3%,68.9%,62.1%,101,94.4%,83.5%,0.237% (active),98.7,95.7%,99,93.4%,97.3%,117%,43.8%,94.1%,107%,13.1,75.7
N/C(=N\c1nc2ccccc2s1)NC(=O)Nc1ccccc1Br,-4.76% (active),-61.1% (active),-33.3% (active),2.22% (active),-53.3% (active),34.6,-55.3% (active),-7.53% (active),-75.7% (active),28.5,-0.501% (active),27.1,-39.3% (active),11.3%,-15.6% (active),-39.3% (active),-17.4% (active),26.2%,12.6,21.5
